The results in this text go back to PubChem BioAssay (NCATS).

Assay [1] can be described thus: AP1 Signaling Pathway (AID 357; active = well fitted curve in either direction with a large enough effect, not every such curve was filed as active;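 also: ME-180 reporter cells stimulated with EGF at its EC50 level; % is scaled to controls: 0 for no effect and ±100 for the full control effect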). In short, it runs like this:
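A ratiometric CCF4 readout (405 nm excitation; 460 and 530 nm emission) quantified AP-1-driven beta-lactamase in ME-180 cells after 5 h with compound and EC50 EGF; AC50 values were derived for activators and inhibitors.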

Assay [2] is described as follows: Stat Signaling Pathway (AID 446; active = well fitted curve in either direction with a large enough effect, not every such curve was filed as active;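 also: ME-180 cervical cancer cells given 40 pM IL-6 alongside compound; SIE-controlled beta-lactamase reporter measured as 460/530 nm FRET emission ratio; % is scaled to controls: 0 for no effect and ±100 for the full control effect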). In short, it runs like this: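 Overnight-plated ME-180 cells bearing a STAT Inducible Element beta-lactamase reporter; 5 h co-exposure to compound and 40 pM IL-6; values normalized to 300 pM IL-6 and 125 nM JAK inhibitor controls.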
Assay [3] concerns the target Glucocorticoid receptor (Homo sapiens) (UniProt P04150). The experiment in a line: GR-GFP Redistribution (AID 450;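 active = compounds whose dose series gives a full or clear partial fitted curve of increased nuclear translocation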; also: potency is read from the fitted curve at half-maximal effect). To be noted: U2OS GR-GFP nuclear translocation, laser cytometry, 2 h.
Assay [4] has the same target. As to the kind of experiment: GR-EFC Redistribution (AID 451; calls by dose curve; also: potency is read from the fitted curve at half-maximal effect). To be noted: CHO-K1 GR-EFC translocation, beta-gal luminescence, 2 h. In short, it runs like this: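 CHO-K1 cells stably expressing nuclear-localized β-gal enzyme acceptor and GR fused C-terminally to the enzyme donor fragment; ligand-driven nuclear translocation restores β-gal by complementation. Compounds titrated up to 46 uM final, 2 h at 37 °C; luminescence read.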

In assay [5] the target is Mitogen-activated protein kinase 10 (Mus musculus) (UniProt Q61831). As to the kind of experiment: JNK3 AlphaScreen Assay (AID 530; active = well fitted curve in either direction with a large enough effect, not every such curve was filed as active;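 also: kinase came from lysate of stimulated human HepG2 cells; signal reports phosphorylation of biotinylated GST-cJun 1-79 at Ser73 with 10 µM ATP; % is scaled to controls: 0 for no effect and ±100 for the full control effect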). An outline of the steps: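 Phosphorylation of biotinylated GST-cJun(1-79) at Ser73 is measured by AlphaScreen proximity luminescence. Enzyme is JNK3 in HepG2 lysates activated with interleukin-1beta and tumor necrosis factor alpha; ATP is 10 uM final.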
A general note: Bead proximity is the source of the signal in Alpha formats.

The target in assay [6] is 3',5'-cyclic-AMP phosphodiesterase 4B (Homo sapiens) (UniProt Q07343). As to the kind of experiment: qHTS Assay for Inhibitors of PDE-IV (AID 607; active = well fitted activation curve with a large enough effect in the main read-out, with a control signal flat, not every such curve was filed as active; also: % of control where 0% means no effect). In short, it runs like this:
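Live HEK293 cells with a modified cyclic nucleotide-gated (CNG) channel report intracellular cAMP via membrane-potential dye fluorescence (ex 535/em 590 nm). Endogenous PDE-IV was targeted. Compounds were tested at up to 22.9 uM final; RO 20-1724 100 uM served as control.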
In general terms: Quantitative high-throughput screening tests each substance at several concentrations.

Assay [7] in a line: qHTS Assay for Lipid Storage Modulators (AID 1519; calls by dose curve). Particulars: Drosophila S3 cells, BODIPY lipid droplet/cell ratio, laser cytometry, cells loaded with oleic acid; for activity change, negative = inhibition: at 25.7 µM (top of the series). In short, it runs like this: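 Cells seeded at 5,000 per well were treated with compounds over a concentration series and loaded with oleic acid (400 uM, as added). Lipid droplet fluorescence (488 nm excitation, 500-530 nm channel) was read by laser-scanning cytometry and normalized to 20 uM Triacsin C.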

A short description of assay [8]: NFAT Signaling Pathway (AID 444; active = well fitted curve in either direction with a large enough effect, not every such curve was filed as active;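 also: carbachol stimulus at about its EC50 of 1 µM final; % is scaled to controls: 0 for no effect and ±100 for the full control effect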). Particulars: Jurkat NFAT-bla M1, carbachol, beta-lactamase ratio, 5 h; at 17.2 µM (top of the series) unless noted. In short, it runs like this:
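Jurkat cells carrying an NFAT-driven β-lactamase reporter and co-transfected muscarinic M1 receptor were treated with compound plus carbachol (1 uM final, an EC50 level) for 5 h at 37 °C. CCF4 loading followed for 1 h at RT; 460/530 nm ratio gave %activity.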

The target of assay [9] is Ubiquitin carboxyl-terminal hydrolase 1 (Homo sapiens) (UniProt O94782). As to the kind of experiment: Inhibitors of USP1/UAF1: Pilot qHTS (AID 504865).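 Also: rhodamine fluorescence freed from ubiquitin-rhodamine substrate followed over time; top concentration of the series differs between compounds; % is scaled to controls: 0 for no effect and ±100 for the full control effect; nearly all actives have a fitted effect of over 35% in size.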 An outline of the steps: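 Kinetic fluorescence assay: 1nM USP1/UAF1, 15 min compound preincubation, then 150nM Ub-Rho; 480/540 nm.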
Assay [10] addresses ATP-dependent 6-phosphofructokinase (Trypanosoma brucei brucei) (UniProt O15648). As to the kind of experiment: qHTS Assay to Find Inhibitors of T. brucei phosphofructokinase: hit validation (AID 492961). An outline of the steps:
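Reaction: 0.1 M triethanolamine pH 8.0, 5 mM MgCl2, F6P 0.5 mM, ATP 0.1 mM, PFK 1.25 nM, 45 min RT. Read-out: ADP-Glo luminescence. Analysis: concentration-response fits, classed by r2 and efficacy.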

The target of assay [11] is Luciferin 4-monooxygenase (Photinus pyralis) (UniProt P08659). The experiment in a line: Biochemical firefly luciferase enzyme assay for NPC (AID 624030).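 Also: purified P. pyralis luciferase at 10 nM with luciferin and ATP substrate; 0% = DMSO and -100% = full luciferase inhibition by PTC124 control; nearly all actives have a fitted effect of over 70% in size.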 An outline of the steps:
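Counter-screen for direct inhibition of the luciferase enzyme by approved-drug library compounds, run at 10 nM enzyme in 50 mM Tris acetate (final). Luminescence was read within 5 min of enzyme-buffer addition and normalized to PTC124 versus DMSO (0%).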

The nature of assay [12]: qHTS profiling for inhibitors of Plasmodium falciparum proliferation (AID 504749).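 Also: 0% = DMSO vehicle and full inhibition = artemisinin control; nearly all actives have a fitted effect of over 60% in size.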 To be noted: P. falciparum in erythrocytes, SYBR Green DNA, 72 h, at 12.8 µM (top of the series). In short, it runs like this:
(§1)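 Quantitative HTS: compounds pinned into medium, infected erythrocytes added (0.3% parasitemia, 2.5% hematocrit), 72 h culture at 37 C under 5% CO2. Saponin/Triton lysis with SYBR Green I, overnight RT, then fluorescence read.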

Another assay concerns C2A. The description is as above. Particulars: P. falciparum in erythrocytes, SYBR Green DNA, 72 h; series mostly up to 12.8 µM. In short, it runs like this:
as §1

A further assay relates to CP217. The assay is described as above. Particulars: P. falciparum in erythrocytes, SYBR Green DNA, 72 h; series mostly up to 12.8 µM. An outline of the steps: as §1
The next assay has as its system CP238. The description is as above. Particulars: P. falciparum in erythrocytes, SYBR Green DNA, 72 h; series mostly up to 12.8 µM. In short, it runs like this:
as §1

The next assay has as its system CP250. The assay is described as above. To be noted: P. falciparum in erythrocytes, SYBR Green DNA, 72 h; series mostly up to 12.8 µM. In short, it runs like this:
as §1

The next assay has as its system CP252. The description is as above. To be noted: P. falciparum in erythrocytes, SYBR Green DNA, 72 h; series mostly up to 12.8 µM. In short, it runs like this: as §1
Another assay deals with FAB9. The assay is described as above. Particulars: P. falciparum in erythrocytes, SYBR Green DNA, 72 h; series mostly up to 12.8 µM. An outline of the steps: as §1
Another assay relates to HB3. The assay is described as above. To be noted: P. falciparum in erythrocytes, SYBR Green DNA, 72 h; series mostly up to 12.8 µM. In short, it runs like this: as §1
In another assay the test system is SC27B. The assay is described as above. Particulars: P. falciparum in erythrocytes, SYBR Green DNA, 72 h; series mostly up to 12.8 µM. In short, it runs like this: as §1
Setting [13] is: measured here: cell count channel max response.
[14] abbreviates: measured here: lipid channel max response.

Results filed as inconclusive are left out. Active and inactive are the calls of the source. Unless noted, calls follow the shape of the dose curve; as a rule, active = well fitted curve in the direction sought with a large enough effect; inconclusive = small, poorly fitted or top-dose-only effect, or another doubt; inactive = no such curve, though single readings can be large; an effect the other way counts as inactive or inconclusive. A value given as a limit tells only on which side of the number the result lay.

Chain of 3',5'-cyclic-AMP phosphodiesterase 4B (Homo sapiens) (Q07343 whole entry, looked up): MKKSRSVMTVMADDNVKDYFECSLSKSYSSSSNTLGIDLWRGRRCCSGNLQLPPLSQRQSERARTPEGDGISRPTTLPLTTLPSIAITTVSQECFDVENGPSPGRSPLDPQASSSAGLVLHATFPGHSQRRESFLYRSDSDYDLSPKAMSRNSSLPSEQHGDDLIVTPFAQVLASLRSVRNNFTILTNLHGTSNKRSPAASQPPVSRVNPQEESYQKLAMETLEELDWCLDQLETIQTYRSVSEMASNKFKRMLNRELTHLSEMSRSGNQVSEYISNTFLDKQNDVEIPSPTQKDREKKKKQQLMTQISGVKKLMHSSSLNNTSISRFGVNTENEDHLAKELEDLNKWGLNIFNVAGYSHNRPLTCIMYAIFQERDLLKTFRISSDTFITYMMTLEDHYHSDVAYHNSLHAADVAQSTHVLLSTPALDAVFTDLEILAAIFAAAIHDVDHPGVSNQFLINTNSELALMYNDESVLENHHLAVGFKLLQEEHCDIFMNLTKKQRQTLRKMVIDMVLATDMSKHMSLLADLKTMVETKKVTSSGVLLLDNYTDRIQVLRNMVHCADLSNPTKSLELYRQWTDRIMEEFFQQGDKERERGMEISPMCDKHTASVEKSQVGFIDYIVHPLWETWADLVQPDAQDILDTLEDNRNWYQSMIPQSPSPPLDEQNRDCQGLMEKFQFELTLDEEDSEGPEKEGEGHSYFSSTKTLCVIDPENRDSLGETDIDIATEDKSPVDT
Chain of Glucocorticoid receptor (Homo sapiens) (P04150 whole entry, looked up, the tested form may be a part): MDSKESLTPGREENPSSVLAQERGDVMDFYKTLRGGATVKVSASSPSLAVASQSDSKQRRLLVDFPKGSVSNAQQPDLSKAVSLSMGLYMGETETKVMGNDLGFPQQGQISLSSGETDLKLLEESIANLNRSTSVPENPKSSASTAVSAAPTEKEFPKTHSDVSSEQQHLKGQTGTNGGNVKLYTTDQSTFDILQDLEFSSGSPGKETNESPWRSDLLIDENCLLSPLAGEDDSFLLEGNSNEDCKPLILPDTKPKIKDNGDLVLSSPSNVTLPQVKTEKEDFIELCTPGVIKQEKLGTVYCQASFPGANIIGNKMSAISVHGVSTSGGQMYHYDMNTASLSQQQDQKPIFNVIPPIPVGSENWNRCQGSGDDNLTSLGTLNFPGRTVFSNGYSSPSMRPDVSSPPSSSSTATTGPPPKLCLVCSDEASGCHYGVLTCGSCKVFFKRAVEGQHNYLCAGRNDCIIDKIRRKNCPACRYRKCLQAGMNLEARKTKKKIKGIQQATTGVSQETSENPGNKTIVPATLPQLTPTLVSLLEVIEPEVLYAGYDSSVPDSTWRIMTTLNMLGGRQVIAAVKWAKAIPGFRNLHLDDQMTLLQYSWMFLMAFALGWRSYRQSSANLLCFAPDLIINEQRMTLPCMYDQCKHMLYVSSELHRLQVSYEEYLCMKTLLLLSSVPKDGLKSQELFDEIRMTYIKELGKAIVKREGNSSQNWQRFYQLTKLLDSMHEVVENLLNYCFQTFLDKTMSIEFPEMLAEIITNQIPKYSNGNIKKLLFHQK
Chain of Ubiquitin carboxyl-terminal hydrolase 1 (Homo sapiens) (O94782 whole entry, looked up): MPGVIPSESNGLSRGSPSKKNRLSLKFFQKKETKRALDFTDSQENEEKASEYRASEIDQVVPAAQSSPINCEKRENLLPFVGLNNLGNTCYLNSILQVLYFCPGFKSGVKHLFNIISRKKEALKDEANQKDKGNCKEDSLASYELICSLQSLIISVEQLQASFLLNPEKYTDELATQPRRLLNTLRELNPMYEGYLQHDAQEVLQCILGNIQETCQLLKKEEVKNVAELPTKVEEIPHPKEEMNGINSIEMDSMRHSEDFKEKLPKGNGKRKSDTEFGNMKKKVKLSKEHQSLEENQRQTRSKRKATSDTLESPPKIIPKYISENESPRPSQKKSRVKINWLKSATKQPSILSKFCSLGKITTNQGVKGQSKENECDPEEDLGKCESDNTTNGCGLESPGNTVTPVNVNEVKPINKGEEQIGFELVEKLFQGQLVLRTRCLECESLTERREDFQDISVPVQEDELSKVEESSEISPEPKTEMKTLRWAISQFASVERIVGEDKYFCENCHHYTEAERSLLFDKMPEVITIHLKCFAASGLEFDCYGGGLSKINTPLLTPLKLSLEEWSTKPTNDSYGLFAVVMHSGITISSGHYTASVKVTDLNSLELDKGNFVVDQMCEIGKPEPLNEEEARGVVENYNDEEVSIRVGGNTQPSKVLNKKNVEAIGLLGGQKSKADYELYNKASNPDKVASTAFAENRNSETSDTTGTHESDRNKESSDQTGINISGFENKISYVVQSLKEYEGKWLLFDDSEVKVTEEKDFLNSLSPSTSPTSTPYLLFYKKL
Chain of Luciferin 4-monooxygenase (Photinus pyralis) (P08659 whole entry, looked up): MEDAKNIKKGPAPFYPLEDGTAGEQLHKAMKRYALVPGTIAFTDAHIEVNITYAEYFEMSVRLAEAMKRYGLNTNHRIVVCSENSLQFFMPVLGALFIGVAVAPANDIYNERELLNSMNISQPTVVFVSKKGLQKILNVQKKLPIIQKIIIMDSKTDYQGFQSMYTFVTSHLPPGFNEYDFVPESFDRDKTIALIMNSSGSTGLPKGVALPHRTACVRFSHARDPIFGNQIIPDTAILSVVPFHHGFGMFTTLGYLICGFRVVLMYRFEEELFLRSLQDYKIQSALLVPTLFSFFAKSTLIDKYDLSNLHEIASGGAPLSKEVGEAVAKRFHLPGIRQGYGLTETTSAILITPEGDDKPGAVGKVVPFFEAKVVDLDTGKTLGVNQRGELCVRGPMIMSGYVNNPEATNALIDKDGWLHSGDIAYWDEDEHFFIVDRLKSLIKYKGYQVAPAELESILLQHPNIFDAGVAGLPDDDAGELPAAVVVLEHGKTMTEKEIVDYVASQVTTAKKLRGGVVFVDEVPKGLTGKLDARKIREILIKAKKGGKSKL
Chain of ATP-dependent 6-phosphofructokinase (Trypanosoma brucei brucei) (O15648 whole entry, looked up): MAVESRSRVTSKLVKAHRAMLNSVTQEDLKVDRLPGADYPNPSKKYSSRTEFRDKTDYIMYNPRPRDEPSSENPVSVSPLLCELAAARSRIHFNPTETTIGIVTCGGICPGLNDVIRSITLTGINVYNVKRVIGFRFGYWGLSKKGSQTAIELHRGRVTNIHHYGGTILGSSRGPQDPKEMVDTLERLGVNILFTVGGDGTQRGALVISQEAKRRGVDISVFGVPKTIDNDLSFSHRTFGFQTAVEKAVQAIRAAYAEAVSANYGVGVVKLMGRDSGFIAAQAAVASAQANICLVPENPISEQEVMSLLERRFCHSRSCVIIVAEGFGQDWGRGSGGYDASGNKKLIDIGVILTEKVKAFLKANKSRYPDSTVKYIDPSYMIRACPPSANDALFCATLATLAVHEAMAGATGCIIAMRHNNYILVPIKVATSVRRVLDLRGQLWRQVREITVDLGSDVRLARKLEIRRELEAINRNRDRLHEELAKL

With `CC(=O)O[C@H]1C[C@H]2CC[C@@H]3[C@@H](CC[C@]4(C)[C@H](OC(C)=O)[C@H]([N+]5(C)CCCCC5)C[C@@H]34)[C@]2(C)C[C@H]1[N+]1(C)CCCCC1`, the outcome in [1], in [2] and in [6] was inactive. The Potency in [3] and in assay [4] was > 20.6 µM (inactive) each time. Also, the Potency entry in assay [5] is “inactive”. Also, the activity change, negative = inhibition in assay [7] was -3.97% (inactive). Further, the figures for the max response in assay [7] (setting [13]) and in assay [7] (setting [14]) were 0.133% and -5.07%, respectively.

With `CO[C@@H]1C=CO[C@]2(C)Oc3c(C)c(O)c4c(O)c(c(C=NN5CCN(C)CC5)c(O)c4c3C2=O)NC(=O)C(C)=CC=C[C@H](C)[C@H](O)[C@H](C)[C@H](O)[C@H](C)[C@H](OC(C)=O)[C@H]1C`, the compound was classed as inactive in assay [1] and in [2]. Moreover, the activity change, negative = inhibition in [8] was -8.69% (inactive); in assay [7], -0.87% (inactive). Moreover, the Potency entry in assay [5] was “inactive”. In addition, the max response is -4.36% in assay [7] (setting [13]) and -4.23% in assay [7] (setting [14]).

Turning to `O[C@H](c1cc(C(F)(F)F)nc2c(C(F)(F)F)cccc12)[C@H]1CCCCN1`, in assay [1], the outcome was inactive. For the same compound, the figures for the activity change, negative = inhibition in assay [8] and in assay [7] were 24.6% (inactive) and -11.8% (inactive), respectively. Also, the Potency in [3] and in [4] was > 20.6 µM (inactive) each time. The Potency result in assay [5] and in [9] was “inactive” throughout. For the same compound, the max response was -16.3% in [7] (setting [13]) and -23.7% in [7] (setting [14]).

With `CC[N+]1(C)[C@@H]2CC[C@H]1CC(OC(=O)[C@H]1CC[C@@](C(=O)OC3C[C@H]4CC[C@@H](C3)[N+]4(C)CC)(c3ccccc3)c3ccccc31)C2` (stereo not given in full), the call in assay [1], in [2] and in assay [6] was inactive. The Potency in [3] and in assay [4] was > 20.6 µM (inactive) in each case. For the same compound, the Potency entry in assay [5] and in assay [9] was “inactive” throughout. Also, the activity change, negative = inhibition in assay [7] is -4.59% (inactive). Besides, the max response in [7] (setting [13]) was -11.7%; in [7] (setting [14]), -14.8%.

As to `CC1(C)S[C@@H]2[C@H](NC(=O)[C@@H](N)c3ccc(O)cc3)C(=O)N2[C@H]1C(=O)O`, the compound was classed as inactive in assay [1], in assay [2] and in [6]. Further, the activity change, negative = inhibition in [8] was -4.29% (inactive); in assay [7], -0.615% (inactive). Also, the Potency result in [5] and in [9] was “inactive” throughout. Moreover, the max response in [7] (setting [13]) is -7.54%; in assay [7] (setting [14]), -10.4%.

For the compound `CCN(CC)CCOC(=O)[C@@H](Cc1cccc2ccccc12)C[C@@H]1CCCO1`, the outcome in [1], in assay [2], in assay [6] and in assay [10] was inactive. The Potency result (in assay [5]; in assay [9]; in assay [11]; in the assay on C2A; in the assay with CP217; with CP238) was “inactive” throughout. The Potency result with CP250, in the assay on CP252, in the assay on FAB9, in the assay with HB3 and with SC27B was “inactive” throughout. In addition, in assay [7], the activity change, negative = inhibition is -5.4% (inactive). For the same compound, the figures for the max response in assay [7] (setting [13]) and in [7] (setting [14]) were -1.15% and -7.84%, respectively. For the same compound, the figures for the activity, negative = inhibition in assay [12] (parasite line A) and in [12] (parasite line B) were 5.1% (inactive) and 10% (inactive), respectively.

Turning to `CO[C@]1(NC(=O)[C@H](C(=O)O)c2ccc(O)cc2)C(=O)N2C(C(=O)O)=C(CSc3nnnn3C)CO[C@H]21`, the values for the activity change, negative = inhibition in assay [8] and in assay [7] were 6.17% (inactive) and -4% (inactive), respectively. The compound was classed as inactive in assay [2] and in assay [10]. For the same compound, the Potency in assay [3] and in assay [4] was > 20.6 µM (inactive) in each case. Further, the Potency result (in [5]; in assay [9]; in [11]; in the assay with C2A; in the assay on CP217; in the assay with CP238) was “inactive” throughout. In addition, the Potency entry in the assay on CP250, with CP252, in the assay with FAB9, in the assay with HB3 and in the assay on SC27B was “inactive” in each case. The values for the max response in assay [7] (setting [13]) and in assay [7] (setting [14]) were -7.15% and -8.95%, respectively. The activity, negative = inhibition in assay [12] (parasite line A) was 8.42% (inactive); in [12] (parasite line B), 2.41% (inactive).
